Vc quorum ag-1: inducers of Vibrio cholerae quorum light production without autoinducers. V. cholerae BH1578 lux reporter, luminescence, 6 h. activation, % at 18.7 µM. 350,000 compounds, 0.16% hits; in the data active means activation mostly above about 9.7%, no sharp cut-off; inconclusive means no clear call, values can overlap the other calls; inactive means mostly below about 3.7%
BJeLR lethal: kills HRASV12-expressing BJeLR cells; 300,000 compounds, 0.17% hits; BJeLR (HRASV12) viability, CellTiter-Glo ATP luminescence, 48 h; inhibition, % (no concentration beside the values); in the data active means inhibition above about 50%; inconclusive means no clear call, values can overlap the other calls
BoNT F protease: inhibitors of Botulinum neurotoxin F light chain protease | Multiplex microsphere protease cleavage assay, flow cytometry | inhibition, % at 10 µM | 360,000 compounds, 0.22% hits; in the data active means inhibition above about 35%, passing the limit was not always enough; inconclusive means no clear call, values can overlap the other calls
BoNT-A LC inh2: inhibitors of Botulinum neurotoxin A light chain protease. multiplex microsphere protease substrate cleavage, flow cytometry. inhibition, % at 10 µM. 360,000 compounds, 0.17% hits. AID 588499
Autofluor counter: flagged as autofluorescent in microsphere protease counterscreen | fluorescence intensity (concentration not given with the values) | 360,000 compounds, 3.1% hits | compound autofluorescence counterscreen, microsphere flow cytometry; stronger effect = higher value | AID 624483; in the data active means fluorescence intensity above about 16000; inconclusive means no clear call, values can overlap the other calls
Anthrax LF inh2: inhibitors of Bacillus anthracis lethal factor protease | P15917 | multiplex microsphere protease cleavage assay, LF | inhibition, % at 10 µM | 360,000 compounds, 0.12% hits | AID 588501
Vc quorum ag-2: induces V. cholerae light production without autoinducers | AID 602243 | activation, % at 50 µM | V. cholerae BH1578 lux reporter, luminescence, 6 h | 620 tested, under 10 active | shares compounds with Vc quorum ag-1; call rule not given here
HeLa tox: kills HeLa cells within 24 hours; activity change, negative = cytotoxicity, % at 35 µM; AID 624140; shares compounds with Vc quorum ag-1; HeLa viability, CellTiter-Glo ATP luminescence; 25 tested, under 10 active;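 active means signal drop with fitted half-maximal concentration at or below twice the highest valid dose; inconclusive means flat curve with 30 to 70% loss, or poor fit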
A number is an active result. Compounds with a hit are over-represented: about 3.7% of the library has one in this group of screens. Unless noted, no stated cut-off is given here; in the data, active means inhibition above about 30%; inconclusive means no clear call, values can overlap the other calls; inactive means below that.

For Cc1ccc(-n2cnc(=O)c3cccnc32)cc1 the results were Vc quorum ag-1 inactive, BJeLR lethal inactive, BoNT F protease inactive, BoNT-A LC inh2 inactive, Autofluor counter inactive and Anthrax LF inh2 inactive.
`Cc1nn(CC(O)CN2c3ccccc3Sc3ccccc32)c(C)c1Br` (configuration not stated) gave Vc quorum ag-1 25.0, BJeLR lethal inactive, BoNT F protease inactive, BoNT-A LC inh2 inactive, Autofluor counter inactive, Anthrax LF inh2 inactive and Vc quorum ag-2 inactive.
`Cc1cccc(OCC(=O)NCC(c2ccco2)N2CCCC2)c1` (configuration not stated) gave Vc quorum ag-1 inactive, BoNT F protease inactive, BoNT-A LC inh2 inactive, Autofluor counter inconclusive and Anthrax LF inh2 inactive.
Screening CCc1ccc(CNc2ccc3c(c2)ncn3CC)cc1 returned Vc quorum ag-1 inactive, BJeLR lethal inactive, BoNT F protease inconclusive, BoNT-A LC inh2 inactive, Autofluor counter inactive and Anthrax LF inh2 inactive.
For CC(C)CCN1CC(C(=O)N2CCN(c3ccc(F)cc3)CC2)CC1=O (configuration not stated) the results were Vc quorum ag-1 17, BJeLR lethal inactive, BoNT F protease inactive, BoNT-A LC inh2 inactive, Autofluor counter inactive, Anthrax LF inh2 inactive and Vc quorum ag-2 inactive.
`COC(=O)C(Nc1ccccc1Cl)(c1cc(C)c(O)c(C)c1)C(F)(F)F` (configuration not stated) gave Vc quorum ag-1 inactive, BJeLR lethal inactive, BoNT F protease inactive, BoNT-A LC inh2 inactive, Autofluor counter inactive and Anthrax LF inh2 inactive.
For O=C(NCc1ccc2c(c1)OCO2)C1CCCN1C(=O)Nc1cccc(Cl)c1 (configuration not stated) the results were Vc quorum ag-1 5.6, BJeLR lethal inactive, BoNT F protease inactive, BoNT-A LC inh2 inactive, Autofluor counter inactive, Anthrax LF inh2 inactive and Vc quorum ag-2 inactive.
`FC(F)(F)c1nnc2sc(-c3cccs3)nn12` gave Vc quorum ag-1 16.7, BJeLR lethal inactive, BoNT F protease inactive, BoNT-A LC inh2 inactive, Autofluor counter inactive, Anthrax LF inh2 inactive and Vc quorum ag-2 inactive.
Cc1cc(C(F)(F)F)c2c(N)c(C(=O)NC3CC3)sc2n1 was read as Vc quorum ag-1 inactive, BJeLR lethal inactive, BoNT F protease inactive, BoNT-A LC inh2 inactive, Autofluor counter inactive, Anthrax LF inh2 inactive and Vc quorum ag-2 inactive.
Cc1ccccc1-n1nnnc1-c1ccccc1 was read as Vc quorum ag-1 inactive, BJeLR lethal inactive, BoNT F protease inactive, BoNT-A LC inh2 inactive, Autofluor counter 23616, Anthrax LF inh2 inactive and Vc quorum ag-2 inactive.
O=C(NCc1ccccc1Cl)C1CCCN1S(=O)(=O)c1ccccc1F (configuration not stated) was read as Vc quorum ag-1 inactive, BJeLR lethal inactive, BoNT F protease inactive, BoNT-A LC inh2 inactive, Autofluor counter inactive and Anthrax LF inh2 inactive.
Screening Cc1noc(C)c1S(=O)(=O)Nc1ccc2c(c1)C(=O)N([C@H](C)CO)C[C@H](C)[C@@H](CN(C)Cc1ccc(C(=O)O)cc1)O2 returned Vc quorum ag-1 inactive, BoNT F protease inactive, BoNT-A LC inh2 inactive, Autofluor counter inactive, Anthrax LF inh2 inactive and Vc quorum ag-2 inactive.
`O=C(c1ccc(S(=O)(=O)Cc2cc(F)ccc2F)c([N+](=O)[O-])c1)N1CCOCC1` gave Vc quorum ag-1 inactive, BoNT F protease inactive, BoNT-A LC inh2 inactive, Autofluor counter inactive and Anthrax LF inh2 inactive.
Screening COc1ccccc1NC(=O)Nc1nnc([C@H]2C[C@H](O)[C@@H](CO)O2)s1 returned Vc quorum ag-1 inactive, BoNT F protease inactive, BoNT-A LC inh2 inactive, Autofluor counter inactive and Anthrax LF inh2 inactive.
Screening O=C(COC(=O)c1ccc(O)cc1)c1ccc2c(c1)OCCO2 returned Vc quorum ag-1 inactive, BoNT F protease inactive, BoNT-A LC inh2 inactive, Autofluor counter inactive, Anthrax LF inh2 inactive and Vc quorum ag-2 inactive.
`O=C(c1ccccc1)C1(c2ccccc2)OC1c1ccccc1` (configuration not stated) gave Vc quorum ag-1 inactive, BoNT F protease inactive, BoNT-A LC inh2 inactive, Autofluor counter inactive and Anthrax LF inh2 inactive.
For Cc1nc(N)sc1-c1csc(Nc2ccccn2)n1 the results were Vc quorum ag-1 inactive, BJeLR lethal inactive, BoNT F protease inactive, BoNT-A LC inh2 inactive, Autofluor counter inactive and Anthrax LF inh2 inactive.
For CC(=O)c1ccc(Nc2nc(C(N)CCc3ccccc3)cs2)cc1 (configuration not stated) the results were Vc quorum ag-1 inactive, BoNT F protease inactive, BoNT-A LC inh2 inactive, Autofluor counter inactive and Anthrax LF inh2 inactive.
`O=C(c1cc2cc(Cl)ccc2oc1=O)N1CCCC1` gave Vc quorum ag-1 inactive, BJeLR lethal inactive, BoNT F protease inactive, BoNT-A LC inh2 inactive, Autofluor counter inactive, Anthrax LF inh2 inactive and Vc quorum ag-2 inactive.
Cc1ccccc1-n1ccnc1SCC(=O)NCC1CCCO1 (configuration not stated) was read as Vc quorum ag-1 15, BJeLR lethal inactive, BoNT F protease inactive, BoNT-A LC inh2 inactive, Autofluor counter inactive, Anthrax LF inh2 inactive and Vc quorum ag-2 inactive.
COc1cccc(NC(=O)C2CC(=O)OC23CCOC(C)(C)C3)c1 (configuration not stated) was read as Vc quorum ag-1 inactive, BJeLR lethal inactive, BoNT F protease inactive, BoNT-A LC inh2 inactive, Autofluor counter inactive, Anthrax LF inh2 inactive and Vc quorum ag-2 inactive.
`Cc1ccc(S(=O)(=O)NC(=O)C2(C)CCN2C(=O)c2ccccc2)cc1` (configuration not stated) gave Vc quorum ag-1 inactive, BoNT F protease inactive, BoNT-A LC inh2 inactive, Autofluor counter inactive and Anthrax LF inh2 inactive.
`COc1ccccc1N1CCN(C(=O)c2cc3c(s2)CCC3)CC1` gave Vc quorum ag-1 inactive, BJeLR lethal inactive, BoNT F protease inactive, BoNT-A LC inh2 inactive, Autofluor counter inactive, Anthrax LF inh2 inactive and Vc quorum ag-2 inactive.
`COc1ccc2c(c1)CCC(C)N2S(=O)(=O)c1ccc(C2CNC(=O)C2)cc1` (configuration not stated) gave Vc quorum ag-1 inactive, BJeLR lethal inactive, BoNT F protease inactive, BoNT-A LC inh2 inactive, Autofluor counter inactive, Anthrax LF inh2 inactive and Vc quorum ag-2 inactive.
Screening CCCn1nnnc1NCc1ccc(N(CC)CC)cc1 returned BJeLR lethal inactive, BoNT F protease inactive, BoNT-A LC inh2 inactive, Autofluor counter inactive, Anthrax LF inh2 inactive, Vc quorum ag-2 inactive and HeLa tox inactive.
For CC1=C(c2ccccc2)C(O)(c2ccccc2)C(C)C1=O (configuration not stated) the results were Vc quorum ag-1 inactive, BoNT F protease inactive, BoNT-A LC inh2 inactive, Autofluor counter inactive and Anthrax LF inh2 inactive.
Screening COc1ccc(S(=O)(=O)N2CCOCC2)cc1NC(=O)C1CCCCN1S(=O)(=O)c1ccccc1 (configuration not stated) returned Vc quorum ag-1 inactive, BoNT F protease inactive, BoNT-A LC inh2 inactive, Autofluor counter inactive and Anthrax LF inh2 inactive.
O=C(Oc1ccc(=O)n(-c2ccccc2)n1)c1cccc(Cl)c1 was read as Vc quorum ag-1 25, BJeLR lethal inactive, BoNT F protease inactive, BoNT-A LC inh2 inactive, Autofluor counter inactive, Anthrax LF inh2 inactive and Vc quorum ag-2 inactive.
Screening CC(C)Oc1ccc(OCCCN2CCCCCC2)cc1 returned Vc quorum ag-1 inactive, BJeLR lethal inactive, BoNT F protease inactive, BoNT-A LC inh2 inactive, Autofluor counter inactive, Anthrax LF inh2 inactive and Vc quorum ag-2 inactive.

Source: PubChem
